Sampled rows, rich in hits. Any-hit rate of the full collection: about 14%.
HCMV inh = blocks human cytomegalovirus replication; 410,000 tested, 4.5% active; activity change, negative = inhibition, % at 57.5 µM; HFF cells, HCMV-luciferase reporter, 72 h; active compounds read low; AID 1259415; in the data active means activity change below about -60%; inconclusive means no clear call, values can overlap the other calls; inactive means above about -39%
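Luciferase read-out from HCMV-luciferase-infected HFFs (MOI 1 PFU/cell) 72 h post infection at 37C; compounds added after 16 h cell attachment; activity normalized between buffer-only basal and Salinomycin (10uM) inhibitor controls.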
Pf growth 48h = P. falciparum growth inhibition at 48 hours (one generation) | P. falciparum luciferase growth in erythrocytes, 48 h | Potency, µM (doses to about 28.7 µM), without a hit: at the top dose activity change, negative = inhibition, usual class: inhibitors | 310,000 tested, 5.9% active; further: potency means the concentration at half of the fitted maximal effect
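Erythrocytes infected with P. falciparum carrying an integrated firefly luciferase reporter (2% hematocrit, 0.1% parasitemia final) were exposed to compounds in RPMI 1640 with 0.5% Albumax at 37 C, 5% CO2. Growth inhibition was scored as reduced luminescence.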
Sm TGR inh = inhibitors of Schistosoma mansoni thioredoxin glutathione reductase | Q962Y6 | Potency, µM (top dose mostly 114 µM), inactives show at the top dose activity change, negative = inhibition, usual class: inhibitors | 360,000 tested, 3% active | purified TGR, DTNB reduction, TNB absorbance 405 nm; further: potency means the concentration at half of the fitted maximal effect; nearly all actives have a fitted effect of over 60% in size
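First, TGR (20 nM dispensed) and NADPH were mixed with compound. Second, a 15 min room-temperature incubation followed. Third, further NADPH and then DTNB were added to start the reaction. Finally, TNB absorbance was monitored kinetically.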
FBPA Giardia inh = inhibitors of Giardia lamblia fructose-1,6-bisphosphate aldolase. A8B2U2. purified Giardia FBPA. Potency, µM (doses to about 59.6 µM), for the others: top-dose activity, negative = inhibition, most hits filed as inhibitors. 290,000 tested, 0.71% active. AID 2451; further: potency means the concentration at half of the fitted maximal effect; nearly all actives have a fitted effect of over 55% in size
Target sequence (A8B2U2 whole entry, looked up): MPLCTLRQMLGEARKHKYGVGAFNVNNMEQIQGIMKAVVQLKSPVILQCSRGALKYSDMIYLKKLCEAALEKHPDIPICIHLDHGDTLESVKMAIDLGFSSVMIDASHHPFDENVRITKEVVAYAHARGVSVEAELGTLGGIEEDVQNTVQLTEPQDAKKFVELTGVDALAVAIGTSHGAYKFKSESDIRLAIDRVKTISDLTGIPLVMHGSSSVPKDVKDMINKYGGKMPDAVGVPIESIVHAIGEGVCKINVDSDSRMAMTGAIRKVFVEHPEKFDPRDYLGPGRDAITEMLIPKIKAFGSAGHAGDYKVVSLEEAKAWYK
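40 nM FBPA preincubated 10 min at RT with compound (up to 57.5 uM final), then substrate plus GAPDH/TPI/NAD/arsenate coupling and diaphorase/resazurin added. Fluorescence read after 20 min at RT, 525/598 nm.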
Pf growth 96h = inhibits malaria parasite growth, 96 h. P. falciparum luciferase reporter growth, 96 h. Potency, µM (top dose mostly 28.7 µM), for the others: at the highest dose activity change, negative = inhibition, actives largely listed as inhibitors. 320,000 tested, 6.9% active. AID 504834; further: potency means the concentration at half of the fitted maximal effect
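Luminescence readout: decreased luciferase signal marks inhibited growth of reporter-expressing P. falciparum in infected red cells (2% hematocrit, 0.05% parasitemia final), exposed to compound two generations (96 h, 37 C, 5% CO2).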
Starred values were filed as active, the others as inactive; ? = inconclusive; · = no result given; + = active, no number. Unless noted, the call rests on the fitted dose curve; in most records, active means well fitted curve in the direction sought with a large enough effect; inconclusive means small, poorly fitted or top-dose-only effect, or another doubt; inactive means no such curve, though single readings can be large; an effect the other way counts as inactive or inconclusive. On the % scale 0 is the no-effect control and ±100 the full control effect.

SMILES	HCMV inh	Pf growth 48h	Sm TGR inh	FBPA Giardia inh	Pf growth 96h
COc1ccc(OC)c(-n2cnc3cc(C(=O)NCCc4ccccc4)ccc32)c1	22.1	·	8.3%	·	·
Cc1ccc2[nH]cc(C(c3ccccc3)c3ccc(Cl)s3)c2c1 (centres undefined)	?	·	3.6%	·	·
O=C(NCc1ccncc1)c1csc(N2CCN(Cc3cccc(C(F)(F)F)c3)C2=O)n1	-13.3	·	·	·	·
CCC1CCCCN1CCCNC(=O)c1cc2c(=O)oc3ccc(C)cc3c2s1 (centres undefined)	0.0	?	0.8%	·	99.0%
Cc1cc(C)n(CCNC(=O)[C@H]2O[C@@H](n3ccc(=O)[nH]c3=O)[C@H](O)[C@@H]2O)n1	-4.4	·	·	·	·
O=C(O)c1ccc(Cl)c(S(=O)(=O)Nc2ccccc2C(=O)Nc2ccc(Cl)cc2)c1	13.2	35.4%	-11.3%	-9.3%	26.9%
CCOc1ccc(-c2nonc2NC(=O)c2ccco2)cc1	?	0.3%	-3.5%	·	10.4µM*
CN(C)S(=O)(=O)c1cccc(NC(=O)c2cc([N+](=O)[O-])ccc2N2CCCCC2)c1	?	13.1µM*	2.3%	·	?
Cc1nonc1NCn1nnc2ccccc21	-29.8	4.3%	35.5µM*	-0.1%	2.6%
O=C(COc1ccccc1F)N1CCN(S(=O)(=O)/C=C/c2ccccc2)CC1	?	-14.5%	-3.9%	7.1%	-29.7%
O=C(NC1CCCCC1)C(c1cc2c(cc1[N+](=O)[O-])OCO2)N1CCCCC1 (centres undefined)	·	?	-9.0%	-22.0%	13.1µM*
O=Nc1ccc(Br)cn1	-6.4	·	·	·	·
COc1cc(OC)cc(C2=Cc3ccccc3C(CC(=O)c3ccco3)N2c2ccc(-c3ccc(C(N)=O)cc3)cc2)c1 (centres undefined)	-24.8	·	·	·	·
COc1cc(/C=N\NC(=O)CN2CCOCC2)ccc1OCC(=O)Nc1ccc(C)c(C)c1	-2.2	?	89.1µM*	0.1%	9.28µM*
CC(=O)c1c(C)[nH]c(C(=O)Nc2cc(C)cc(C)c2)c1C	·	·	-20.5%	-5.7%	5.86µM*
Cc1sc2nc(SCC(=O)NCc3ccco3)n(CCc3ccccc3)c(=O)c2c1C	-67.8*	11.7µM*	-5.3%	4.2%	-0.9%
COc1ccc(N=C2S/C(=C\c3cccs3)C(=O)N2CC(C)C)cc1	-11.2	?	5.9%	0.1%	3.7µM*
COc1ccccc1C(CNC(=O)c1cccc(NS(=O)(=O)c2ccc(C)c(F)c2)c1)N(C)C (centres undefined)	-19.7	?	-1.7%	·	9.28µM*
CN1C(=O)CC(N2CCC(C(N)=O)(N3CCCCC3)CC2)C1=O (centres undefined)	1.5	14.9%	-1.1%	-0.9%	9.9%
CC1(C)CC2/C(CO)=C/C=C/[C@](C)(O)CC[C@]21O (some centres undefined)	·	·	·	-1.9%	·
CC1CCOC(=O)C=CC=CC(=O)OC2CC3OC4C5OC5(C)C(O)CC4(COC(=O)C1O)C2(C)C31CO1 (centres undefined)	-97.5*	·	·	·	·
COc1ccccc1N1CCN(C(=S)NC(=O)/C=C/c2ccccc2)CC1	24.8	?	7.9%	0.3%	?
CC(NC(=O)c1ccccc1Cl)c1ccc(-n2ccnc2)cc1 (centres undefined)	-4.4	·	·	·	·
Cc1ccc(N/C(N)=N/c2nc(C)cc(C)n2)cc1	-4.0	?	0.0%	4.1%	32.7%
CCOC(=O)c1c(NC(=O)CSc2nc3ccccc3c(=O)n2-c2ccccc2)sc(C(C)=O)c1C	-27.2	0.208µM*	1.4%	-1.4%	2.33µM*
O=C1C(Cl)=C(Nc2ccccc2)C(=O)c2ccccc21	-0.2	22.8%	1µM*	?	8.0%
Cc1onc(-c2ccccc2)c1C(=O)Nc1ccccc1N1CCOCC1	10.9	?	0.4%	-13.0%	·
Cc1cc(C)c(S(=O)(=O)NCCSCc2ccco2)c(C)c1	-3.6	?	12.6µM*	·	1.0%
CCOC(=O)C1CCCN(S(=O)(=O)c2ccc(S(=O)(=O)N3CCCC3)cc2)C1 (centres undefined)	9.5	?	-0.4%	·	-16.1%
CCOc1ccc(N(CC(=O)NCCc2ccc(C)cc2)S(=O)(=O)c2c(C)noc2C)cc1	-69.1*	?	-17.3%	·	?

Screens: PubChem, National Center for Advancing Translational Sciences (NCATS)
